Screens (PubChem BioAssay)
The entries come from a sample that favours hits as a whole.
PKM2 inh = qHTS Assay for Inhibitors of Human Muscle isoform 2 Pyruvate Kinase; purified PKM2, ATP generation, Kinase-Glo luminescence; Potency, µM (top dose mostly 57.5 µM), actives largely listed as inhibitors; 260,000 compounds, 0.058% hits; AID 1634, 2009; note: nearly all actives have a fitted effect of over 60% in size
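Coupled luciferase luminescence (Kinase-Glo) detects ATP generated from 0.1 mM ADP and 0.5 mM PEP in imidazole buffer pH 7.2 with KCl, MgCl2; 1 h at room temperature. Enzyme at intermediate activity; normalized to uninhibited and no-enzyme controls.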
PKM2 inh dose = Confirmation Concentration-Response Assay for Inhibitors of Human Muscle isoform 2 Pyruvate Kinase. shares compounds with PKM2 inh. purified hPK-M2, Kinase-Glo ATP luminescence, 1 h. Potency, µM (highest dose often 57.5 µM), usual class: inhibitors. 55 compounds, 50% hits. AID 2263, 2010
PKM2 FLuc cs = Secondary assay for Inhibitors of Human Pyruvate Kinase M2 isoform: FLuc Counterscreen; shares compounds with PKM2 inh; Potency, µM (series often up to 57.5 µM), hits mostly inhibitors; AID 2265, 2010; Kinase-Glo firefly luciferase, luminescence, 8 min; 55 compounds, 30% hits
PKM2 inh LDH = Secondary assay for Inhibitors of Human Pyruvate Kinase M2 isoform; AID 2267, 2010; 55 tested, under 10 active; Potency, µM (highest dose often 57.5 µM), usual class: inhibitors; purified hPK-M2, LDH-coupled NADH fluorescence kinetic; shares compounds with PKM2 inh
Hits are given with their value; i = inactive; ? = inconclusive. Calls come from the whole dose curve; as a rule, active = well fitted curve in the direction sought with a large enough effect; inconclusive = small, poorly fitted or top-dose-only effect, or another doubt; inactive = no such curve, though single readings can be large; an effect the other way counts as inactive or inconclusive.

SMILES | PKM2 inh | others
CCS(=O)(=O)N1Cc2ccccc2CC1C(=O)Nc1nc2ccccc2[nH]1 (stereo not given) | i
Cc1cc(C)c(NC(=O)NC(=O)c2cccc(F)c2)c(C)n1 | i
CCOC(=O)C(Nc1ccc2ccccc2c1)C(=O)OCC | i
Clc1ccc(C2=NNC(=NCc3ccc4c(c3)OCO4)SC2)cc1 | i
CCOc1ccc(OCC(=O)Nc2nccs2)cc1 | 10µM | PKM2 inh dose=10µM;PKM2 FLuc cs=?;PKM2 inh LDH=i
Cc1ccccc1OCC(=O)Nc1ccc2c(c1)n(C)c(=O)n2C | i
COc1ccccc1NS(=O)(=O)c1cc(C(=O)NCCC(C)C)ccc1F | i
O=C(O)COc1ccc(F)cc1Br | i
CC(=O)C1=C(S(=O)(=O)c2ccc(C)cc2)CS(=O)(=O)C1 | i
C/C(=N\NC(=O)CSCc1ccccc1Cl)c1cc(O)ccc1O | i
O=C(Nc1nc2ccccc2[nH]1)c1ccccc1F | 8.9µM | PKM2 inh dose=5.2µM;PKM2 FLuc cs=4.1µM;PKM2 inh LDH=i
COc1ccc(/C=C/C(=O)NCCNC(=O)c2ccccc2)cc1OC | i
CCOc1ccc(-c2nnc(SCC(=O)Nc3cc(C)on3)o2)cc1 | i
COc1ccc(NS(=O)(=O)c2cccc(C(=O)N/N=C/c3ccc(O)cc3)c2)cc1 | i
COc1ccc(-c2cn3ccccc3n2)cc1OC | 8.9µM | PKM2 inh dose=?;PKM2 FLuc cs=?;PKM2 inh LDH=?
COc1cccc(NC(=O)CSc2nnc(C)s2)c1 | i
COc1ccc2cc(/C(C)=N/NC(=O)C3CC3)ccc2c1 | i
COc1ccc([N+](=O)[O-])cc1NC(=O)COC(=O)c1ccc(O)cc1 | i
O=C1C(c2cc(=O)c3ccccc3[nH]2)=C(O)c2ccccc21 | 11µM | PKM2 inh dose=16µM;PKM2 FLuc cs=i;PKM2 inh LDH=?
N#CCn1cnc2sc(-c3ccccc3)cc2c1=O | i
CC1=NN(c2nc3ccccc3[nH]2)C(=O)/C1=C/N(C)C | 6.3µM | PKM2 inh dose=2.3µM;PKM2 FLuc cs=6.5µM;PKM2 inh LDH=i
COc1ccc(-c2ccc(Nc3ccc(C(=O)N4CCOCC4)cc3)nn2)cc1OC | i
O=C(CN(CCc1ccccc1)S(=O)(=O)c1ccc(Br)cc1)N/N=C/c1ccccc1C(=O)O | i
CC(=O)CCc1c(C)nc2ccc(C)cc2c1Cl | i
COc1ccc(-n2c(SCC(=O)O)nnc2-c2ccc(NC(=O)c3ccccc3)cc2)cc1 | i
CCNS(=O)(=O)c1ccc(NC(=O)c2ccc(Cn3cc(Br)cn3)o2)cc1 | i
CC(C)CCN1CCN(Cc2cccc3cccnc23)CC1CCO (stereo not given) | i
COc1ccc(CNC(=O)c2c(C)nc3ccccn23)cc1 | i
